# Where “and” joins values, the source holds several entries; their conditions need not be identical. Equal values may be shown once. Calls of active or inactive are those of the source.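 Rule for the calls, unless noted: active = thallium flux through the channel raised or lowered by more than 3 SD from vehicle-only wells, actives on both sides; inactive = the rest.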
# Columns and labels:
# [1] = viability loss with induced miR-34 in A549 – imaging, A549 dox-inducible miR-34, nuclei and caspase counts, primary screen (AID 1347080;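 active = compounds whose cell count with miR-34 switched on is under 0.7 times the count with it off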); conditions: A549 miR-34 inducible, Hoechst nuclei count, 48 h
# [2] = MELAS cybrid and Rieske KO viability enhancers – cell-based, MELAS cybrids, Rieske KO mouse fibroblasts, CellTiter-Glo, primary screen (AID 1508586;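 active = mean z-score across replicates of 1.96 or higher in either the MELAS or the Rieske mutant cell line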;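 note: z relative to plate mean and SD of compound and empty wells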); conditions: low glucose
# [3] = galactose survival enhancers in mitochondrial complex I cybrids – cell-based, galactose medium, ATP luminescence, primary screen (AID 1645843;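 active = z-score of at least 1.8 in each of two replicates, scored against plate mean and spread of sample wells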;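 note: positive z means more ATP and so rescue of galactose-driven cybrid death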); conditions: complex I mutant cybrid cells, 72 h, stronger effect = higher value
# F380Y = assay: BK channel mutant inhibitors and activators – cell-based, U2OS BacMam, thallium flux, beta subunits, selectivity assay, profiling panel (AID 1259406); conditions: U2OS BacMam BK variants, at 30 µM;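 note: initial slope of Thallos dye fluorescence rise after thallium is added; log ratio against the mean of 0.3% DMSO vehicle wells on the same plate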
# F380Y/beta1 = assay: as above; conditions: U2OS BacMam BK variants, at 30 µM
# F380Y/beta2Delta = assay: as above; conditions: U2OS BacMam BK variants, at 30 µM
# F380Y/beta4 = assay: as above; conditions: U2OS BacMam BK variants, at 30 µM
# [4] = molecular target: Calcium-activated potassium channel subunit alpha-1 (Homo sapiens) + Leucine-rich repeat-containing protein 26 (Homo sapiens) (UniProt Q12791+Q2I0M4); assay: as above; conditions: U2OS BacMam BK variants, F380Y/Slo1WT/gamma1, at 30 µM
# R275C = assay: as above; conditions: U2OS BacMam BK variants, at 30 µM
# R275C/beta1 = assay: as above; conditions: U2OS BacMam BK variants, at 30 µM
# R275C/beta2Delta = assay: as above; conditions: U2OS BacMam BK variants, at 30 µM
# R275C/beta4 = assay: as above; conditions: U2OS BacMam BK variants, at 30 µM
# R275C/Slo1WT/beta2 = assay: as above; conditions: U2OS BacMam BK variants, at 30 µM
# [5] = P. berghei load reduction in hepatocytes – cell-based, HepG2, luciferase luminescence, HepG2 viability, primary screen (AID 624349; in the data active = parasite load remaining mostly below about 12%, no sharp cut-off; inactive = mostly above about 10%;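 note: 100% = mean of DMSO negative control wells on the same plate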); conditions: P. berghei liver stage in HepG2, luciferase luminescence, concentration not given here; parasite load remaining: stronger effect = lower value; viability: measured here: HepG2 viability without parasites
# [6] = signal quenchers or enhancers, Cy5 substrate/SSB – biochemical, NIH Clinical Collection, E. coli SSB, artefact control for HCV NS3 helicase inhibitor project (AID 743268; call rule not given here); conditions: Cy5-oligo bound E. coli SSB, fluorescence interference
# [7] = tested on: Hepatitis C virus NS3 helicase; assay: blockers of NS3h binding to DNA – biochemical, fluorescence polarization, NIH Clinical Collection, primary screen (AID 743270; call rule not given here); conditions: NS3 helicase binding to Cy5-dT15 DNA, stronger effect = higher value, concentration not given here
# [8] = molecular target: Single-stranded DNA-binding protein (Escherichia coli (strain K12)) (UniProt P0AGE0); assay: SSB-ssDNA binding inhibitors – biochemical, fluorescence polarization, NIH Clinical Collection, counter-screen for HCV NS3 helicase inhibitor project (AID 743271; in the data active = inhibition above about 28%); conditions: E. coli SSB-DNA binding, stronger effect = higher value, concentration not given here
# [9] = compounds distorting NS3 helicase fluorescence signal – biochemical, NIH Clinical Collection, artefact control for HCV NS3 helicase inhibitor project (AID 743272; call rule not given here;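 note: HCV NS3 helicase with a Cy5 labelled single stranded DNA probe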); conditions: fluorescence interference counterscreen, HCV NS3 helicase assay; stronger effect = lower value
# [10] = tested on: Neuropilin-2 / VEGF-C interaction (human); assay: small molecules blocking Neuropilin-2/VEGF-C interaction – biochemical, microplate binding format, z-score (AID 743281; call rule not given here); conditions: microplate NRP2/VEGF-C binding assay; stronger effect = lower value
# [11] = modulation of C. elegans fzo-1 (AID 1259413; call rule not given here;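 note: fzo-1 mutant C. elegans worms in liquid wells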); conditions: C. elegans fzo-1 modulator screen, mean read-out; stronger effect = higher value
# [12] = stronger effect = lower value, cell number ratio, induced over uninduced
# [13] = measured here: relative caspase fold change +Dox/-Dox
# [14] = measured here: total cells with miR-34 induction, stronger effect = lower value
# [15] = measured here: total cells without miR-34 induction
# [16] = MELAS cybrid survival, CellTiter-Glo 48 h, stronger effect = higher value
# [17] = Rieske KO mouse fibroblast survival, CellTiter-Glo 72 h
# Sequence of Calcium-activated potassium channel subunit alpha-1 (Homo sapiens) + Leucine-rich repeat-containing protein 26 (Homo sapiens) (Q2I0M4 whole entry, looked up, one chain of several): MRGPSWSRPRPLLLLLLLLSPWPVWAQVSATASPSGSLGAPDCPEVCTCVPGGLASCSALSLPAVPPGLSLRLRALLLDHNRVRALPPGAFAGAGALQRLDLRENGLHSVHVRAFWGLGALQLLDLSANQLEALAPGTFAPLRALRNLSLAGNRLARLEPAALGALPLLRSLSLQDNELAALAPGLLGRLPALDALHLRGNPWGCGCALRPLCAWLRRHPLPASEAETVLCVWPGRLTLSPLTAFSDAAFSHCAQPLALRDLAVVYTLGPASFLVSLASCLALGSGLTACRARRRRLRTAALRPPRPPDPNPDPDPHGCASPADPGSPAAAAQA
smiles,measurement,setting,value
O=C(O)Cc1ccc([N+](=O)[O-])cc1,fold change,[1]; [12],0.849 (inactive)
same,fold change,[1]; [13],0.69
same,cell count,[1]; [14],8560
same,cell count,[1]; [15],10100
same,z-score,[2]; [16],-0.276 (inactive)
same,z-score,[2]; [17],-0.17
same,z-score,[3],0.95 (inactive)
same,log fold change Tl+ flux,F380Y,-0.0269 (inactive)
same,log fold change Tl+ flux,F380Y/beta1,-0.0396 (inactive)
same,log fold change Tl+ flux,F380Y/beta2Delta,-0.012 (inactive)
same,log fold change Tl+ flux,F380Y/beta4,-0.00207 (inactive)
same,log fold change Tl+ flux,[4],-0.0215 (inactive)
same,log fold change Tl+ flux,R275C,-0.0145 (inactive)
same,log fold change Tl+ flux,R275C/beta1,-0.00497 (inactive)
same,log fold change Tl+ flux,R275C/beta2Delta,0.00238 (inactive)
same,log fold change Tl+ flux,R275C/beta4,-0.00439 (inactive)
same,log fold change Tl+ flux,R275C/Slo1WT/beta2,0.0202 (inactive)
O=c1c(O[C@@H]2O[C@H](CO)[C@@H](O)[C@H](O)[C@H]2O)c(-c2ccc(O)c(O)c2)oc2cc(O)cc(O)c12,parasite load remaining,[5],52.7% (inactive)
same,viability,[5],69.6%
same,fluorescence ratio,[6],0.86 (inactive)
same,inhibition,[7],2.77% (inactive)
same,inhibition,[8],12.2% (inactive)
same,fluorescence ratio,[9],0.99 (inactive)
same,z-score,[10],-0.152 (inactive)
same,mean signal,[11],249 (inactive)
same,log fold change Tl+ flux,F380Y,-0.0619 (inactive)
same,log fold change Tl+ flux,F380Y/beta1,0.0645 (inactive)
same,log fold change Tl+ flux,F380Y/beta2Delta,-0.0137 (inactive)
same,log fold change Tl+ flux,F380Y/beta4,-0.0759 (inactive)
same,log fold change Tl+ flux,[4],0.0381 (inactive)
same,log fold change Tl+ flux,R275C,0.0103 (inactive)
same,log fold change Tl+ flux,R275C/beta1,0.0316 (inactive)
same,log fold change Tl+ flux,R275C/beta2Delta,0.0226 (inactive)
same,log fold change Tl+ flux,R275C/beta4,0.0307 (inactive)
same,log fold change Tl+ flux,R275C/Slo1WT/beta2,-0.0065 (inactive)
O=c1cnn([C@@H]2O[C@H](CO)[C@@H](O)[C@H]2O)c(=O)[nH]1,parasite load remaining,[5],51.8% (inactive)
same,viability,[5],79.3%
same,fluorescence ratio,[6],0.94 (inactive)
same,inhibition,[7],-2.84% (inactive)
same,inhibition,[8],-1.97% (inactive)
same,fluorescence ratio,[9],0.89 (inactive)
same,z-score,[10],-0.659 (inactive)
same,mean signal,[11],301 (inactive)
same,log fold change Tl+ flux,F380Y,-0.0103 (inactive)
same,log fold change Tl+ flux,F380Y/beta1,0.0132 (inactive)
same,log fold change Tl+ flux,F380Y/beta2Delta,-0.027 (inactive)
same,log fold change Tl+ flux,F380Y/beta4,0.00308 (inactive)
same,log fold change Tl+ flux,[4],-0.026 (inactive)
same,log fold change Tl+ flux,R275C,0.00432 (inactive)
same,log fold change Tl+ flux,R275C/beta1,-0.00973 (inactive)
same,log fold change Tl+ flux,R275C/beta2Delta,-0.0295 (inactive)
same,log fold change Tl+ flux,R275C/beta4,-0.0439 (inactive)
same,log fold change Tl+ flux,R275C/Slo1WT/beta2,-0.0257 (inactive)
CC1(C)O[C@@H]2C[C@H]3[C@@H]4C[C@H](F)C5=CC(=O)C=CC5(C)[C@H]4[C@@H](O)CC3(C)C2(C(=O)CO)O1 (stereo partly drawn),mean signal,[11],250 (inactive)
CC/C(=C(/c1ccccc1)c1ccc(OCCN(C)C)cc1)c1ccccc1,mean signal,[11],234 (inactive)
COCCCCC(=NOCCN)c1ccc(C(F)(F)F)cc1,parasite load remaining,[5],46.6% (inactive)
same,viability,[5],56.9%
same,fluorescence ratio,[6],0.97 (inactive)
same,inhibition,[7],-1.98% (inactive)
same,inhibition,[8],-0.1% (inactive)
same,fluorescence ratio,[9],0.89 (inactive)
same,fold change,[1]; [12],0.929 (inactive) and 0.879 (inactive) and 0.949 (inactive)
same,fold change,[1]; [13],2.57 and 0.586 and 0.773
same,cell count,[1]; [14],7760 and 8160 and 6370
same,cell count,[1]; [15],8360 and 9280 and 6710
same,z-score,[2]; [16],0.785 (inactive) and -0.408 (inactive)
same,z-score,[2]; [17],0.468 and -0.05
same,z-score,[3],-0.79 (inactive) and -1.17 (inactive)
same,log fold change Tl+ flux,F380Y,-0.0607 (inactive)
same,log fold change Tl+ flux,F380Y/beta2Delta,-0.0598 (inactive)
same,log fold change Tl+ flux,[4],-0.0791 (inactive)
same,log fold change Tl+ flux,R275C,-0.0449 (inactive)
same,log fold change Tl+ flux,R275C/beta1,0.0249 (inactive)
same,log fold change Tl+ flux,R275C/beta2Delta,0.0321 (inactive)
CO[C@H]1C=CO[C@@]2(C)Oc3c(C)c(O)c4c(O)c(c5c(nc6cc(C)ccn65)c4c3C2=O)NC(=O)C(C)=CC=C[C@H](C)[C@H](O)[C@@H](C)[C@@H](O)[C@@H](C)[C@H](OC(C)=O)[C@@H]1C,parasite load remaining,[5],97.9% (inactive)
same,viability,[5],78.8%
same,fluorescence ratio,[6],0.98 (inactive)
same,inhibition,[7],1.19% (inactive)
same,inhibition,[8],1.44% (inactive)
same,fluorescence ratio,[9],1.01 (inactive)
same,log fold change Tl+ flux,F380Y,-0.487 (active)
same,log fold change Tl+ flux,F380Y/beta1,-0.224 (active)
same,log fold change Tl+ flux,F380Y/beta2Delta,-0.411 (active)
same,log fold change Tl+ flux,F380Y/beta4,-0.508 (active)
same,log fold change Tl+ flux,[4],-0.124 (active)
same,log fold change Tl+ flux,R275C,-0.242 (active)
same,log fold change Tl+ flux,R275C/beta1,0.0122 (inactive)
same,log fold change Tl+ flux,R275C/beta2Delta,-0.0244 (inactive)
same,log fold change Tl+ flux,R275C/beta4,-0.0127 (inactive)
same,log fold change Tl+ flux,R275C/Slo1WT/beta2,-0.00936 (inactive)
CC(C)CC(NC(=O)C(COC(C)(C)C)NC(=O)C(Cc1ccc(O)cc1)NC(=O)C(CO)NC(=O)C(Cc1c[nH]c2ccccc12)NC(=O)C(Cc1cnc[nH]1)NC(=O)C1CCC(=O)N1)C(=O)N[C@@H](CCCN=C(N)N)C(=O)N1CCCC1C(=O)NNC(N)=O (stereo partly drawn),parasite load remaining,[5],82.9% (inactive)
same,viability,[5],90.6%
same,fluorescence ratio,[6],0.89 (inactive)
same,inhibition,[7],-0.22% (inactive)
same,inhibition,[8],7.48% (inactive)
same,fluorescence ratio,[9],0.87 (inactive)
same,z-score,[10],-0.441 (inactive)
same,log fold change Tl+ flux,F380Y,-0.0277 (inactive)
same,log fold change Tl+ flux,F380Y/beta1,0.02 (inactive)
same,log fold change Tl+ flux,F380Y/beta2Delta,-0.0184 (inactive)
same,log fold change Tl+ flux,F380Y/beta4,0.00509 (inactive)
same,log fold change Tl+ flux,[4],-0.0112 (inactive)
same,log fold change Tl+ flux,R275C,-0.0448 (inactive)
same,log fold change Tl+ flux,R275C/beta1,0.00576 (inactive)
same,log fold change Tl+ flux,R275C/beta2Delta,-0.00625 (inactive)
same,log fold change Tl+ flux,R275C/beta4,-0.0787 (inactive)
same,log fold change Tl+ flux,R275C/Slo1WT/beta2,0.0919 (active)
Cc1cc(=O)oc2cc(NC(=O)C3CCC(=O)N3)ccc12 (stereo not drawn),parasite load remaining,[5],62.4% (inactive)
same,viability,[5],136%
same,fluorescence ratio,[6],0.96 (inactive)
same,inhibition,[7],1.36% (inactive)
same,inhibition,[8],11.7% (inactive)
same,fluorescence ratio,[9],0.91 (inactive)
same,fold change,[1]; [12],0.953 (inactive)
same,fold change,[1]; [13],1.59
same,cell count,[1]; [14],10900
same,cell count,[1]; [15],11400
same,z-score,[3],-0.335 (inactive)
same,log fold change Tl+ flux,F380Y,-0.00455 (inactive)
same,log fold change Tl+ flux,F380Y/beta1,-0.0136 (inactive)
same,log fold change Tl+ flux,F380Y/beta2Delta,-0.0131 (inactive)
same,log fold change Tl+ flux,F380Y/beta4,0.0184 (inactive)
same,log fold change Tl+ flux,[4],-0.00524 (inactive)
same,log fold change Tl+ flux,R275C,-0.000517 (inactive)
same,log fold change Tl+ flux,R275C/beta1,0.0432 (inactive)
same,log fold change Tl+ flux,R275C/beta2Delta,-0.00476 (inactive)
same,log fold change Tl+ flux,R275C/beta4,-0.0203 (inactive)
same,log fold change Tl+ flux,R275C/Slo1WT/beta2,-0.0148 (inactive)

# Reference: PubChem BioAssay
